The results in this text go back to publication PMC7819943, “Rice protein-binding microarrays: a tool to detect cis-acting elements near promoter regions in rice”.

Over roughly 35,000 sequences, “fluorescence intensity (a.u.)” has its median near 10,000; the highest 2% begin near 52,000. The list comes from a sample in which the highest values are over-represented; it also holds similar and randomly drawn sequences.

The target of the assay is T1, OsWOX13 (Oryza sativa, UniProt Q5QMM3 1-267).
T1 sequence: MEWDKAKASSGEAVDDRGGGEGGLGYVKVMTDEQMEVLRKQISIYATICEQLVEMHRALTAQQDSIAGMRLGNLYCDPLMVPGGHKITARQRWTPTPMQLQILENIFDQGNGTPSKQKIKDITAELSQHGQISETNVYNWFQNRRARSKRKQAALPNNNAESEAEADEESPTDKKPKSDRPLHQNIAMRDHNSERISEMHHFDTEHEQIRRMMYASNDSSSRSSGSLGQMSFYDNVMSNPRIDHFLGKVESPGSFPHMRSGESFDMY
Kind of assay: protein-binding microarray (RPBM); PBS, 2% BSA, 51.3 ng/ul salmon testes DNA, 50 uM zinc acetate, 200 nM TF, 25 C, 1 h; high values mean tight binding. The settings on record: protein: recombinant; tags: N-terminal polyhistidine and DsRed monomer fusion (pET32a); label: CyDye5-dUTP incorporated in the synthesized complementary strand; 3' TTTTT single-stranded linker to array surface; dsDNA, one strand shown. Put shortly: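 Transcription factors were each fused at the N-terminus to a polyhistidine tag plus DsRed and expressed in E. coli BL21-CodonPlus before Ni–NTA purification. Binding to a double-stranded custom Agilent array was carried out with 200 nM protein at 25 °C for 1 h in PBS, 2% BSA, salmon testes DNA and 50 µM zinc acetate. The binding signal is per-feature fluorescence intensity, in arbitrary units, on an Axon 4000B scanner.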
As for “CTGATTGGTTAGTAAGAGAATGTTGGTGGTGAAGTTGTTACGGAGTCACCTAGTGCAG”, the binding signal was 29900 fluorescence intensity (a.u.).

“TTTCTTGATTTGGTTGGGATTGGTTGTTCTTGGGCTTATCCGGAGTCACCTAGTGCAG”: the binding signal is 24600 fluorescence intensity (a.u.).

As for “AGAGATCGAGATTGACACACAACGTGGTTCACGCGTGCGCCGGAGTCACCTAGTGCAG”, the binding signal was 23100 fluorescence intensity (a.u.).

On to “ACACTAATTAGGGAGATAATCTCTCTTGTGGTGTTTGTGTCGGAGTCACCTAGTGCAG”, for which the binding signal is 52300 fluorescence intensity (a.u.).

In the case of “TATTGATTAAACATAATGGTCTCACAATATTTTAGTTACCCGGAGTCACCTAGTGCAG”, the binding signal was 27300 fluorescence intensity (a.u.).

On to “CAGTGGATGATTAATATTGATTAATTATTATAATTGTTTTCGGAGTCACCTAGTGCAG”, for which the binding signal is 39500 fluorescence intensity (a.u.).

In the case of “ATGATTGAATCCTATAAAATCTTGTGAAATTCCTGTGAAACGGAGTCACCTAGTGCAG”, the binding signal was 52800 fluorescence intensity (a.u.).

Consider “TATAAATATAATTTATCCAAAGAGCATTTATAAGGACTTCCGGAGTCACCTAGTGCAG”, for which the binding signal is 4240 fluorescence intensity (a.u.).

As to “ACTTGTTGAAAATTGATTGCTTTGTTGTTGTAGTGTTTACCGGAGTCACCTAGTGCAG”, the binding signal is 23600 fluorescence intensity (a.u.).

Regarding “CAGAATTGAGAGTTCACATATCCTCAGTGGTCAGAGTTCACGGAGTCACCTAGTGCAG”, the binding signal was 6100 fluorescence intensity (a.u.).

Take “TACGCATTGATTAGTTTTGTCAGGTTAGTATAGAATTTAACGGAGTCACCTAGTGCAG”: the binding signal was 14000 fluorescence intensity (a.u.).

In the case of “TACGGCTAATTATGGACTAATTAGACTCAAAAGATTCATGCGGAGTCACCTAGTGCAG”, the binding signal was 53800 fluorescence intensity (a.u.).

Regarding “GGTGTCTTGATTGATATGATTTAAATTATTCTTGGTCTTGCGGAGTCACCTAGTGCAG”, the binding signal was 58500 fluorescence intensity (a.u.).

In the case of “GTTTGATGAGTCCGGAATAGCATATAGCACATGGAATTGGCGGAGTCACCTAGTGCAG”, the binding signal was 3510 fluorescence intensity (a.u.).

Consider “AATAAATCTATAATTTTATGATATTATGACTTAAATCTATCGGAGTCACCTAGTGCAG”, for which the binding signal was 4790 fluorescence intensity (a.u.).

For the sequence “ATAGTTAACAAAATTTGACAGCAAACTAAATGTAACCATTCGGAGTCACCTAGTGCAG”, the binding signal is 27800 fluorescence intensity (a.u.).

In the case of “GAAGATGATGATGATTTAGCATGCAAATGAGCAGTTGACACGGAGTCACCTAGTGCAG”, the binding signal is 13800 fluorescence intensity (a.u.).

“GCTTGACTAACATATTCTGTTGGATTGCTACCGCGCCATGCGGAGTCACCTAGTGCAG”: the binding signal is 7150 fluorescence intensity (a.u.).

With “ACTATTAATGTGAACTGATATGATACATTTTAGAGCTAGCCGGAGTCACCTAGTGCAG”, the binding signal was 6440 fluorescence intensity (a.u.).

With “GTTTATGTTAGTGCTAGTGATTAGTACTTAAACATTCAGACGGAGTCACCTAGTGCAG”, the binding signal is 4010 fluorescence intensity (a.u.).

With “TTTAATCACTAATTAATTGTTGATTAGCGGCAAGTGTGACCGGAGTCACCTAGTGCAG”, the binding signal is 63800 fluorescence intensity (a.u.).

As to “AAATTAAATTTTATTTGTTGAAAATAATATCATTGGATTGCGGAGTCACCTAGTGCAG”, the binding signal was 6020 fluorescence intensity (a.u.).

As for “AGCCACGCAATCAATTAAATAATTAAGATAGGTACACGTGCGGAGTCACCTAGTGCAG”, the binding signal was 26400 fluorescence intensity (a.u.).

With “AATTGATTGGACTCCACCAACATTAAAATAGTTGTTGATGCGGAGTCACCTAGTGCAG”, the binding signal is 56400 fluorescence intensity (a.u.).

“GTGCATCACCAATCAAAACAGGAGGTGTTTGGAACTCCGTCGGAGTCACCTAGTGCAG”: the binding signal is 3870 fluorescence intensity (a.u.).

Consider “TTCATATAATTTATAAGGGACATAATGTAATCACCCTATACGGAGTCACCTAGTGCAG”, for which the binding signal is 10300 fluorescence intensity (a.u.).

Turning to “AATAATGATAACTGATAAGGGTTTGTTTAGTCTGGATGAACGGAGTCACCTAGTGCAG”, the binding signal is 18800 fluorescence intensity (a.u.).

For the sequence “TTCCGGTGATTAGTCAACTGCCACGACCAGATTAATCTACCGGAGTCACCTAGTGCAG”, the binding signal is 20300 fluorescence intensity (a.u.).

Consider “TGTTTGGATGATTTTATGGATGATCACTTCTCTTTATTTACGGAGTCACCTAGTGCAG”, for which the binding signal was 3280 fluorescence intensity (a.u.).

Turning to “ATTAATTATCAGTGAGCACAAGCCTGGCATGTAAATCATGCGGAGTCACCTAGTGCAG”, the binding signal is 24800 fluorescence intensity (a.u.).

For the sequence “GGAGATTGACACGTTGGTCTACGTGCCTATGCGTGTGTTCCGGAGTCACCTAGTGCAG”, the binding signal was 55600 fluorescence intensity (a.u.).

For the sequence “TGCTTTATTATTTGATTGATTGATCACTTGTTGGATGGGACGGAGTCACCTAGTGCAG”, the binding signal is 64200 fluorescence intensity (a.u.).

Consider “GCCGCCACCTTCGCCTTTATAAAGCTTACCTTTGCTACCACGGAGTCACCTAGTGCAG”, for which the binding signal is 64800 fluorescence intensity (a.u.).

For the sequence “GGGTGATATAAATTAGGAGGTGATAATAATTATTTCTTGGCGGAGTCACCTAGTGCAG”, the binding signal is 26700 fluorescence intensity (a.u.).

On to “AATTGAAATAATTGGAAATTTTCATATTTATATATTAAACCGGAGTCACCTAGTGCAG”, for which the binding signal is 5800 fluorescence intensity (a.u.).

On to “AAAATAAATTTGACTGTGAATATACGTTAACTGGTCATAGCGGAGTCACCTAGTGCAG”, for which the binding signal is 23100 fluorescence intensity (a.u.).

On to “GATTTGATTTAAATCTTGAATAAATTTAATAAAATCCTATCGGAGTCACCTAGTGCAG”, for which the binding signal is 10000 fluorescence intensity (a.u.).

As to “TTTGGATTGGGTTTGGTGGTTGGGTGGGAGGGAGGGAGCTCGGAGTCACCTAGTGCAG”, the binding signal was 18700 fluorescence intensity (a.u.).

For “GGTAATATTTTGATTAAATTTGACTAAATTTTGTTTAAAACGGAGTCACCTAGTGCAG”, the binding signal was 11800 fluorescence intensity (a.u.).

For “GATTAATTAGGCTTCATAAATTCGTCTCGCAGTTTACAGGCGGAGTCACCTAGTGCAG”, the binding signal was 30800 fluorescence intensity (a.u.).

For the sequence “GACGCCGTCAGCAATGATTGCCTTGCTAGCAGCTGCTTGACGGAGTCACCTAGTGCAG”, the binding signal is 4390 fluorescence intensity (a.u.).

With “AAGTGATTGAAATTTAATTCATGATCCTAAACCATACAACCGGAGTCACCTAGTGCAG”, the binding signal is 53200 fluorescence intensity (a.u.).
